The target in one assay is Albumin (Bos taurus) (UniProt P02769). As to the kind of experiment: bovine serum albumin binders on microarray, profiling panel, artefact control for SMM control protein annotation, biochemical, small-molecule microarray, Alexa647 label, 635/667 nm fluorescence (AID 1118).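 Also: score merges 667 nm emission intensity and signal-to-noise per printed compound spot.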 Particulars: BSA-A647 binding, fluorescence 635 nm, higher = more signal.
The nature of assay [1]: small-molecule microarray binders of probe aXIP, primary screen, biochemical, NeuroSMM set, 635/667 nm fluorescence (AID 1119).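 Also: probe is the protein aXip251-270 applied at 1 µg/mL to compound-printed slides; binding of probe to printed compounds measured as 667 nm fluorescence plus signal to noise.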 The settings on record: higher = more signal, called active from +8 up or from −8 down.
Assay [2] in a line: small-molecule binders of probe aNOTCH3, primary screen, biochemical, small-molecule microarray, 635/667 nm fluorescence (AID 1120).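 Also: probe is a biotin-tagged antibody raised against NOTCH3 rather than NOTCH3 protein; score merges spot fluorescence near 667 nm with spot signal to noise.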 Particulars: higher = more signal.
A short description of assay [3]: small-molecule binders of probe aNOTCH2, primary screen, biochemical, small-molecule microarray, 635/667 nm fluorescence (AID 1121).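 Also: score merges feature fluorescence read at 667 nm with its signal to noise.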 Particulars: higher = more signal.
The target in assay [4] is Carbonic anhydrase 2 (Homo sapiens) (UniProt P00918). As to the kind of experiment: CAII small-molecule binders, profiling panel, biochemical, small-molecule microarray, Alexa647-labelled CAII (AID 1122). The settings on record: CAII-A647 binding fluorescence, higher = more signal.
Assay [5] in a line: COS7 lysate on small-molecule microarray, probe aHis, 635 nm (AID 1123).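 Also: z-score combines 667nm fluorescence intensity with signal-to-noise per printed compound spot.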 The settings on record: COS7 cell lysate, fluorescence, higher = more signal.
Assay [6] can be described thus: compound binding in COS7 lysate, probe aLAP1, primary screen, cell lysate, small-molecule microarray (AID 1124).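 Also: lysate comes from COS7 cells expressing LAP1 and is applied at 0.3 µg/mL; score merges spot fluorescence near 667 nm with signal-to-noise over triplicate slides.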 Particulars: probe aLAP1, fluorescence, higher = more signal.
In a further assay the test system is Sam68 (KHDRBS1). The assay can be described thus: Sam68 small-molecule binders, primary screen, biochemical, small-molecule microarray, 635 nm fluorescence (AID 1125).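 Also: score merges 667 nm channel intensity with signal to noise over triplicate slides.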 The settings on record: small-molecule microarray binding, higher = more signal.
The test system of assay [7] is Chordin-like protein 2 (CHRDL2). As to the kind of experiment: CHRDL2 small-molecule binders, primary screen, biochemical, small-molecule microarray, 635 nm fluorescence (AID 1126).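 Also: printed compound slides probed with Chrdl2 protein at 4 µg/mL for 1 h at 4 C; score merges 667 nm emission intensity with signal to noise over three replicate slides.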 The settings on record: small-molecule microarray binding, fluorescence 635 nm; higher = more signal.
Assay [8] deals with Concanavalin-A (Canavalia ensiformis) (UniProt P02866). As to the kind of experiment: ConA small-molecule binders, primary screen, artefact control for SMM control protein annotation, biochemical, small-molecule microarray, Alexa647 label, 635 nm (AID 1127).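 Also: z combines 667 nm emission intensity with signal-to-noise across three replicate slides.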 Particulars: ConA-A647 binding fluorescence, higher = more signal.

The source made the active and inactive calls.

Chain of Concanavalin-A (Canavalia ensiformis) (P02866 whole entry, looked up): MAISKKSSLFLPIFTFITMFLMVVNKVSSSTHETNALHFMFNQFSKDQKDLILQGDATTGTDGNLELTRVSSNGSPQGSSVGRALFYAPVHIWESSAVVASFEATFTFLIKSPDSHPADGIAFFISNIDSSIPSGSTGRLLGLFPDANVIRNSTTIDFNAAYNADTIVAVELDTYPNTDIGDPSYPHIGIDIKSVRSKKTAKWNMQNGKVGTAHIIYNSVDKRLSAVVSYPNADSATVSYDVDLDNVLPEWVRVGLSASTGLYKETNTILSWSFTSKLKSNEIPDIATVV
Chain of Albumin (Bos taurus) (P02769 whole entry, looked up): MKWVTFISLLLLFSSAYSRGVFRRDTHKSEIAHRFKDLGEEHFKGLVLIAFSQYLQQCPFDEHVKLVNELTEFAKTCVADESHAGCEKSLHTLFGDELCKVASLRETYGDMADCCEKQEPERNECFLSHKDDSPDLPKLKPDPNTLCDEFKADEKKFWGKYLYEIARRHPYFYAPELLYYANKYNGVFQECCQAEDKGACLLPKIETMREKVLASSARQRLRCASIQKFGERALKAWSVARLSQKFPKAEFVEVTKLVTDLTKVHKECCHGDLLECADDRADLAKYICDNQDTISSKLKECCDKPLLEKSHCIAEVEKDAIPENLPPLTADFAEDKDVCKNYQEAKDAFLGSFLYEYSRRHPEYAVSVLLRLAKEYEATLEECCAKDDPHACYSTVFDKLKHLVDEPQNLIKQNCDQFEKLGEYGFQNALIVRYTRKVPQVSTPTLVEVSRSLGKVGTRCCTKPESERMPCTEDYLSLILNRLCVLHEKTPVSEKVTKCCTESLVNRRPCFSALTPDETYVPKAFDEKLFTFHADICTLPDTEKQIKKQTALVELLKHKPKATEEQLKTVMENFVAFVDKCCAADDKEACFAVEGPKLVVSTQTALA

`CC(C)=CCCC(C)=CCON=C1C[C@@H](O)[C@@H](O)[C@@H]2[C@@H]3C(=O)N(C(C)(C)C)C(=O)[C@@H]3CC[C@@H]12`: the composite z-score was 0.0038 with Albumin (Bos taurus); -0.127 in assay [2]; -0.0859 in assay [3]; -0.0211 in [4]; -0.13 in [5]; -0.0115 in assay [6]. In addition, the composite z-score in the assay with Sam68 (KHDRBS1) came out at 0.383; in assay [7], 0.129; in assay [8] it was 0.411. Further, the composite Z-score in assay [1] is -0.204 (inactive).

On to `COC(=O)CC=C[C@@H](C)[C@@H](C=NOC[C@H]1O[C@H](c2ccccc2)C=C[C@@H]1Oc1ccc(OC)cc1)NS(=O)(=O)c1ccc(C)cc1`, for which the composite z-score is -0.453 with Albumin (Bos taurus); -0.196 in [2]; -0.138 in assay [3]; -0.648 in [4]; -0.588 in assay [5]; -0.689 in assay [6]. The composite z-score with Sam68 (KHDRBS1) is -1.18; in assay [7], 0.156; in [8], -2.02. Further, in assay [1], the composite Z-score is -0.769 (inactive).

As to `CC(CCN1CCCCc2nc(C)c(C)cc21)=NO[C@H](C)c1cn([C@H](CO)Cc2ccccc2)nn1`, the composite z-score with Albumin (Bos taurus) was 0.583; in assay [2], -0.0076; in assay [3], -0.135; in assay [4], -0.274; in assay [5], 0.558; in assay [6], -0.129. For the same compound, the composite z-score in the assay with Sam68 (KHDRBS1) turned out to be 0.321; in assay [7] it was 1.32; in assay [8] it was 0.0631. Moreover, the composite Z-score in assay [1] was 0.26 (inactive).

Take `C[C@@H](c1ccccc1)N1C(=O)[C@H]2[C@H]3[C@H](O)[C@H](O)CC(=NO[C@@H]4O[C@H](CO)[C@@H](O)[C@H](O)[C@H]4O)[C@H]3CC[C@H]2C1=O`: the composite z-score with Albumin (Bos taurus) is 0.0673; in assay [2] it was 0.0259; in [3], 0.012; in [4], -0.0193; in assay [5], 0.0007; in assay [6] it was 0.554. Further, the composite z-score with Sam68 (KHDRBS1) amounted to 0.648; in [7] it was 0.373; in assay [8], 0.44. For the same compound, in [1], the composite Z-score is -0.154 (inactive).

On to `CC(C)=CCCC(C)=CCON=C1C[C@@H](O)[C@@H](O)[C@@H]2[C@@H]3C(=O)N(C(C)(C)C)C(=O)[C@@H]3CC[C@H]12`, for which the composite z-score is 0.161 with Albumin (Bos taurus); 0.149 in assay [2]; -0.0846 in [3]; 0.0334 in assay [4]; 0.043 in assay [5]; 0.373 in assay [6]. In addition, the composite z-score in the assay with Sam68 (KHDRBS1) was 0.293; in assay [7], 0.346; in assay [8], 0.198. Also, the composite Z-score in assay [1] was 1.26 (inactive).

With `CCOC(=O)NN=C1C[C@@H](O)[C@@H](O)[C@@H]2[C@@H]3C(=O)N([C@@H](C)c4ccccc4)C(=O)[C@@H]3CC[C@@H]12`, the composite z-score is -0.899 with Albumin (Bos taurus); 0.119 in assay [2]; -0.0968 in [3]; -0.0526 in assay [4]; -0.374 in assay [5]; 0.129 in assay [6]. The composite z-score with Sam68 (KHDRBS1) is 1.23; in assay [7] it was 1.02; in [8], -1.09. The composite Z-score in assay [1] is -0.491 (inactive).

With `CO[C@H]1COC(=O)CCC[C@@H](C)[C@H](OC)COC(=O)[C@@H]2CCCN2C(=O)CC=C[C@@H]1C`, the composite z-score with Albumin (Bos taurus) is -0.695; in [2] it was -0.0074; in [3], -0.132; in assay [4], -0.465; in assay [5], -0.776; in [6], 0.324. Moreover, the composite z-score is -0.113 with Sam68 (KHDRBS1), 1.46 in assay [7] and -0.232 in assay [8]. Moreover, the composite Z-score in assay [1] was 0.215 (inactive).

Take `COC(=O)CC=C[C@@H](C)[C@@H](C=NO[C@@H](C)c1cn([C@H](CO)Cc2ccccc2)nn1)OC`: the composite z-score with Albumin (Bos taurus) was 0.943; in assay [2], -0.0069; in assay [3] it was -0.103; in assay [4], -0.225; in [5], -0.274; in assay [6], 0.137. For the same compound, the values for the composite z-score (in the assay on Sam68 (KHDRBS1); in assay [7]; in assay [8]) were 0.695, 0.664 and -0.61, respectively. Moreover, the composite Z-score in assay [1] is -0.452 (inactive).

Take `CO[C@@H]1COC(=O)[C@H](CCSC)NC(=O)CC=C[C@@H](C)COC(=O)[C@H](C)NC(=O)CC=C[C@H]1C`: the composite z-score in the assay with Albumin (Bos taurus) is -1.04; in assay [2] it was 0.187; in assay [3] it was -0.0907; in assay [4] it was -0.0169; in [5], -0.395; in assay [6] it was 0.36. Also, the composite z-score was 1.28 in the assay with Sam68 (KHDRBS1), 1.15 in assay [7] and -0.19 in assay [8]. For the same compound, the composite Z-score in assay [1] is 0.327 (inactive).

Take `COC(=O)[C@H]1[C@@H](O)[C@@]2(O)c3ccccc3O[C@@]2(c2ccccc2)[C@@H]1c1ccccc1`: the composite z-score with Albumin (Bos taurus) is -0.642; in assay [2], -0.1; in assay [3], -0.133; in [4], 0.18; in [5] it was 0.19; in assay [6] it was -0.221. Moreover, the composite z-score in the assay on Sam68 (KHDRBS1) is -0.926; in [7], 0.14; in assay [8], -0.246. Moreover, the composite Z-score in [1] is 1.97 (inactive).

With `Cc1ccc(S(=O)(=O)OC[C@H]2CN3[C@H](c4ccc(Br)cc4)[C@@H](C)CC[C@H]3C(=O)O2)cc1`, the composite z-score is 0.122 with Albumin (Bos taurus); -0.0918 in assay [2]; -0.147 in assay [3]; 0.366 in [4]; 0.393 in assay [5]; 0.0759 in assay [6]. Moreover, the composite z-score with Sam68 (KHDRBS1) was determined as 0.893; in assay [7], 0.0388; in assay [8] it was 0.818. For the same compound, in assay [1], the composite Z-score was -0.446 (inactive).

As for `CCCCC#C[C@@H]1C=C[C@H](Oc2cc(OC)c(OC)c(OC)c2)[C@@H](COC(=O)OCC)O1`, the composite z-score in the assay with Albumin (Bos taurus) is 0.227; in assay [2], -0.128; in [3], -0.0907; in assay [4], -0.165; in [5], -0.642; in assay [6] it was 0.211. Also, the composite z-score was -0.25 in the assay with Sam68 (KHDRBS1), 0.251 in assay [7] and -0.0793 in assay [8]. Besides, in assay [1], the composite Z-score is 0.0299 (inactive).

Values taken from PubChem BioAssay.
